Bioassay records as filed in PubChem.
SNCA expr inhib: SNCA gene expression inhibition; HEK-293 SNCA-luciferase knock-in, luminescence, 24 h; Potency, µM (titrated, usually from 57.2 µM), inactives show at the top dose activity change, negative = inhibition, usual class: inhibitors; 140,000 compounds, 0.17% hits; AID 1671194;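 note: potency is the fitted concentration of half-maximal effect; plate controls were DMSO cells for no effect and cell-free wells for full effect; nearly all actives have a fitted effect of over 45% in size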
HEK293 tox: cytotoxic compounds in HEK 293 cells; HEK 293 viability, ATP luminescence (CellTiter-Glo), 48-72 h; 94,000 compounds, 6.6% hits; Potency, µM (doses to about 115 µM), for inactives: at the highest dose activity change, negative = cytotoxicity, actives largely listed as inhibitors; note: potency is the fitted concentration of half-maximal effect; nearly all actives have a fitted effect of over 60% in size
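Cells seeded first (HEK 293, 250 cells/well), then compound added by pintool. Incubation ran 48 or 72 hr at 37 degree Celsius. CellTiter-Glo was added and luminescence imaged after 10 min at room temperature.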
IP6K1 inh: inhibitors of human IP6K1; Q92551; IP6K1 kinase, ADP-Glo luminescence, 2 h; active compounds read low; activity change, % (series mostly up to about 58 µM); 140,000 compounds, 0.81% hits; AID 1645851; in the data active = activity change below about -25%
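ADP-Glo luminescence measures ADP made by human IP6K1 during a 2 h RT reaction with ATP/IP6 (mix at 1.3 mM/130 uM); top library doses 57.5 and 19.1 uM final.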
NIH3T3 tox: cytotoxic compounds in NIH 3T3 cells | NIH 3T3 viability, CellTiter-Glo ATP luminescence, 48-72 h | 94,000 compounds, 4.3% hits | Potency, µM (doses to about 96.7 µM), without a hit: top-dose activity change, negative = cytotoxicity, actives largely listed as inhibitors | AID 1345082; note: potency is the fitted concentration of half-maximal effect; nearly all actives have a fitted effect of over 55% in size
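Cytotoxicity is measured as loss of cellular ATP: NIH 3T3 cells (400/well) are exposed to compound for 48 or 72 hr at 37 °C, then CellTiter-Glo luminescence is imaged after 10 min at room temperature.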
Luciferase inh: inhibitors of firefly (Photinus pyralis) luciferase. purified P. pyralis luciferase, luminescence, biochemical. Potency, µM (top dose mostly 115 µM), hits mostly inhibitors. 76,000 compounds, 2.5% hits. AID 1347043; note: potency is the fitted concentration of half-maximal effect; nearly all actives have a fitted effect of over 65% in size
Target sequence (P08659 whole entry, looked up): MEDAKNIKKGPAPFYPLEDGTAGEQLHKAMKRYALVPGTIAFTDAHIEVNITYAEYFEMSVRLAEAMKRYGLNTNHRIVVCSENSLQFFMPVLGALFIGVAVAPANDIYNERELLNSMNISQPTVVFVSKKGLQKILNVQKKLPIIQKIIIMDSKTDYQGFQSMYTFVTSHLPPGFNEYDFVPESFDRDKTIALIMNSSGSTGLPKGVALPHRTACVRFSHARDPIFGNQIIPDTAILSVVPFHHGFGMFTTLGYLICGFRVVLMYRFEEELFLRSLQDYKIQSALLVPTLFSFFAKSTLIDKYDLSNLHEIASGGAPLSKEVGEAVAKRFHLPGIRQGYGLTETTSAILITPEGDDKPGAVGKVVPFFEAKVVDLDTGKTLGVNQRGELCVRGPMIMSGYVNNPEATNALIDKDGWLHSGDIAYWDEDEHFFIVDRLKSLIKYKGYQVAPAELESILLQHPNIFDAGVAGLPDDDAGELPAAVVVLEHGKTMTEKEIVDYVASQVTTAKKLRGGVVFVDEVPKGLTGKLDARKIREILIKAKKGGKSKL
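Purified 10nM P. pyralis luciferase with 10uM D-luciferin and 10uM ATP in 50mM Tris acetate pH 7.5, 10mM Mg acetate, 0.01% Tween-20, 0.05% BSA. qHTS titration; luminescence read by CCD imager.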
SNCA viab count: reduces viability of HEK-293 SNCA reporter cells; Potency, µM (series often up to 57.1 µM), for the others: at the highest dose activity change, negative = cytotoxicity, usual class: cytotoxic; 150,000 compounds, 0.12% hits; HEK-293-SNCA-luc viability, GF-AFC fluorescence, 24 h;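 note: potency is the fitted concentration of half-maximal effect; 0% = DMSO-treated cells and -100% = medium-only wells without cells; nearly all actives have a fitted effect of over 30% in size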
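Cytotoxicity counterscreen: after 24 h compound treatment of genome-edited SNCA-luciferase HEK-293 cells, live-cell protease substrate GF-AFC read by fluorescence after 30 min; activity scaled between DMSO (0%) and medium-only (-100%), curves Hill-fitted.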
* marks the source's active call; other numbers are inactive results; i = inactive; u = inconclusive; x = no result given; [ ] = remark or other dose. This is a sample that favours compounds with a hit; in the whole collection about 7.3% have one here. Unless noted, calls come from the whole dose curve; as a rule, active = well fitted curve in the direction sought with a large enough effect; inconclusive = small, poorly fitted or top-dose-only effect, or another doubt; inactive = no such curve, though single readings can be large; an effect the other way counts as inactive or inconclusive. Unless noted, % is set by controls: 0 for no effect and ±100 for the full control effect.

SMILES	SNCA expr inhib	HEK293 tox	IP6K1 inh	NIH3T3 tox	Luciferase inh	SNCA viab count
CCn1cc(-c2ccc(Cl)cc2)cc1C(=O)N1CCN(c2ccccn2)CC1	-28%	u	11	u	i	-27%
Cc1ccc(S(=O)(=O)N2CCCC(CCC(=O)NCc3cccc(F)c3)C2)cc1 (configuration not stated)	1%	u	1	u	i	-15%
CCC1Oc2ccc(NC(=O)COc3ccccc3)cc2CN(Cc2cccc(OC)c2)C1=O (configuration not stated)	-13%	45µM*	1	u	i	0%
Cc1ccc([S+](=O)([O-])N2CC(=O)N(CC3CC3)CC(C)(C)C2)cc1	x	-10%	-9	u	x	x
Cc1ccccc1-c1cc(-c2c(C)noc2C)c2cncn2c1	35%[87.6 µM]	45µM*	3	u	i	-9%[87.6 µM]
COc1ccc(-c2cc(N3CCC(NC(=O)c4ccc(C)c(C)c4)C3)n[nH]2)cc1 (configuration not stated)	5%	50µM*	11	u	i	1%
CC1(O)CCCN(Cc2cc3cc4c(cc3nc2-c2ccc(Cl)cc2)OCO4)C1 (configuration not stated)	u	u	15	u	32µM*	u
CCN(C)C(=O)CCc1c(C)nn(-c2ccccc2)c1Oc1ccc(F)cc1F	5%	u	-4	u	i	-2%
COc1cccc(CN2CCC(Cc3ncc(C)n3CC3CC3)C2)c1OC (configuration not stated)	u	45µM*	-14	u	i	-16%
COc1ccc(CCC(=O)N2CCN(C(=O)c3nnn4c3COC(c3ccccc3)C4)CC2)cc1 (configuration not stated)	38%	u	1	0%	i	1%
CCOC(=O)C1CCN(C(=O)c2cn3cc(-c4ccc(C(F)(F)F)cc4)sc3n2)CC1	3%	u	-12	40µM*	x	19%
O=C(NCc1ccc(C(F)(F)F)cc1)c1nc2cccnc2n(Cc2ccccc2)c1=O	4%	u	18	-19%	x	0%
CN1CC(=O)N(C2CCCCC2)Cc2c1ncnc2N1CCN(c2ncccn2)CC1	12%	45µM*	-11	45µM*	x	-12%
CNC(=O)c1cnc2c(c1)N(C(=O)Cc1ccc(C(C)C)cc1)CCC2	2%[87.6 µM]	u	10	u	i	-7%[87.6 µM]
CC(C)Oc1cccc(-c2nc(C(=O)NCc3ccccc3)cs2)c1	0%	32µM*	16	u	i	5%
Cc1ccc(OCC(=O)N2CCCN(S(C)(=O)=O)c3ccccc32)cc1	-6%	-26%	-9	22µM*	i	-11%
CCCNC(=O)c1cc2c(s1)CCN(C(C)=O)C2	9%	-6%	5	-17%	i	1%
Cc1ccc(-c2cc3c(=O)n(CCNC(=O)c4cc(F)ccc4F)ccn3n2)cc1C	87%	40µM*	-10	u	u	1%
Cc1noc(-c2ccccc2Cl)c1C(=O)NCCC(c1ccccc1)c1ccccc1	-6%	25µM*	4	28µM*	i	-11%
C[S+](=O)([O-])c1cccc(-c2ccc3ncn(-c4ccc(F)cc4F)c(=O)c3n2)c1	11%[87.6 µM]	u	26	u	i	4%[87.6 µM]
Cc1ccc(C(=O)N(CCCN)C(c2oc3cc(Cl)ccc3c(=O)c2Cc2ccccc2)C(C)C)cc1 (configuration not stated)	x	x	-1	x	x	30µM*
COc1ccccc1-c1ccc(C(=O)N2CCC(C(=O)N3CCC(c4ccccc4)CC3)CC2)cc1	0%	u	8	u	x	-3%[12.5 µM]
Cc1cc(C(=O)NC2CCCc3c2[nH]c2ccccc32)c2c(C)noc2n1 (configuration not stated)	-23%	u	-5	u	i	-8%
O=C(NCc1cccc(Cl)c1)[C@@H]1CCCN1c1nccc(Nc2ccccc2Cl)n1	u	35µM*	1	u	x	u
CC1=C[C@@H](CNCCN(C)C)[C@H](C(C)C)C[C@H]1Cc1nnc(C)o1	8%[87.6 µM]	-2%[172 µM]	-7	1%[174 µM]	i	3%[87.6 µM]
SMILES	SNCA expr inhib	HEK293 tox	IP6K1 inh	NIH3T3 tox	Luciferase inh	SNCA viab count
O=C(NCc1ccc(F)cc1)c1nc2sccn2c1-c1cccc(C(F)(F)F)c1	-18%[87.6 µM]	63µM*	0	u	x	-20%[87.6 µM]
O=C(N[C@H]1CO[C@H]2[C@@H]1OC[C@H]2OCc1ccccc1)c1ccc(C(F)(F)F)cc1	-28%[87.6 µM]	79µM*	-11	-29%[174 µM]	u	-10%[87.6 µM]
COc1ccc(Nc2ccnc(N3CCC(C(=O)N4CCCCC4)CC3)n2)cc1	8%	u	-1	u	x	-7%[12.5 µM]
CCOc1ccccc1C(=O)NC1CCN(c2cc(-c3ccc(F)cc3)[nH]n2)C1 (configuration not stated)	1%	u	10	u	i	-25%
Cc1ccc2nc(CO[C@H]3CN(C(=O)C4CCOCC4)C[C@H]3F)[nH]c2c1	-9%[87.6 µM]	-8%[172 µM]	-6	3%[138 µM]	i	6%[87.6 µM]
COCCNC(=O)CNC(=O)c1cccc(-c2ccc(C(F)(F)F)cc2)c1	15%	u	2	u	x	2%[12.5 µM]
COc1ccccc1N1CCN(C(=O)c2noc(-c3ccc(C)cc3)n2)CC1	-18%	-25%	-11	u	i	-1%
O=C(Nc1ccc2ncnc(N3CCCCC3)c2c1)c1ccc(F)c(F)c1	-21%	45µM*	0	u	i	-19%
O=C(C1CCCN(Cc2cccc(-c3ccc(F)cc3F)c2)C1)N1CCCC1 (configuration not stated)	10%	28µM*	12	u	x	-5%
CC(C)c1ccc(NC(=O)c2ccc3c(c2)N(C)C2CCCN2C3=O)cc1 (configuration not stated)	132%	45µM*	41	u	16µM*	-19%[12.5 µM]
CC(C)c1nccn1CCCNC(=O)c1ccc(N2CCCCCC2)nc1	-18%	79µM*	-2	u	i	-11%
CC(C)c1ccc(CC(=O)N2CCCc3ncc(C(=O)Nc4ccccc4)cc32)cc1	u	28µM*	9	28µM*	i	u
COc1cc(CNC(=O)c2cc(-c3ccc(Cl)cc3Cl)nc3c2cnn3C)cc(OC)c1	7%	45µM*	8	u	x	u
Cc1ccccc1C(=O)N1CCN(c2ccc3nnc(-c4ccccc4)n3n2)CC1	x	-31%	22	u	x	x
Fc1ccc(-c2cnc([C@@H]3COCCN3Cc3cnc4ccccc4c3)[nH]2)cc1	-28%[87.6 µM]	89µM*	15	u	i	u
